Measured values: PubChem BioAssay AID1159580 (chemical genetic matrix, 2015)
Screen size: about 5,500 compounds; about 2,000 (36%) were called active. Another 18% or so got no clear call; they are omitted. This is one part of the list. Unmarked numbers belong to inactive results. No stated cut-off is given here; in the data, active means normalized growth mostly below about 0.91 (no sharp cut-off); inconclusive means no clear call, values can overlap the other calls; inactive means mostly above about 0.92.

Test: chemical genetic growth profiling, strain panel (AID 1159580);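 further: tested at 20 µM; growth read once vehicle control cultures reached saturation at 30 °C; 1 = growth at the plate median or of vehicle wells; lower values mean less growth of the strain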
Conditions: S. cerevisiae deletion strains, growth OD

COc1ccc2nc3ccccc3c(N)c2c1
normalized growth (locus YAR019C, strain CDC15, active compounds read low): 0.6 (active)
normalized growth (locus YBL105C, strain PKC1, active compounds read low): 0.592 (active)
normalized growth (locus YBR135W, strain CKS1, active compounds read low): 0.722 (active)
normalized growth (locus YBR136W, strain MEC1, active compounds read low): 0.657 (active)
normalized growth (locus YBR160W, strain CDC28, active compounds read low): 0.661 (active)
normalized growth (locus YDL017W, strain CDC7, active compounds read low): 0.636 (active)
normalized growth (locus YDL028C, strain MPS1, active compounds read low): 0.679 (active)
normalized growth (locus YDL108W, strain KIN28, active compounds read low): 0.737 (active)
normalized growth (locus YDL214C, strain PRR2, active compounds read low): 0.203 (active)
normalized growth (locus YDR052C, strain DBF4, active compounds read low): 0.701 (active)
normalized growth (locus YDR054C, strain cdc34, active compounds read low): 0.625 (active)
normalized growth (locus YDR477W, strain SNF1, active compounds read low): 0.198 (active)
normalized growth (locus YER123W, strain YCK3, active compounds read low): 0.195 (active)
normalized growth (locus YER133W, strain GLC7, active compounds read low): 0.215 (active)
normalized growth (locus YFL029C, strain CAK1, active compounds read low): 0.579 (active)
normalized growth (locus YFR003C, strain YPI1, active compounds read low): 0.652 (active)
normalized growth (locus YFR019W, strain FAB1, active compounds read low): 0.208 (active)
normalized growth (locus YGR040W, strain KSS1, active compounds read low): 0.21 (active)
normalized growth (locus YGR052W, strain FMP48, active compounds read low): 0.235 (active)
normalized growth (locus YGR092W, strain DBF2, active compounds read low): 0.227 (active)
normalized growth (locus YHR030C, strain SLT2, active compounds read low): 0.188 (active)
normalized growth (locus YHR079C, strain IRE1, active compounds read low): 0.206 (active)
normalized growth (locus YHR082C, strain KSP1, active compounds read low): 0.27 (active)
normalized growth (locus YHR205W, strain SCH9, active compounds read low): 0.151 (active)
normalized growth (locus YIL147C, strain SLN1, active compounds read low): 0.63 (active)
normalized growth (locus YJL095W, strain BCK1, active compounds read low): 0.227 (active)
normalized growth (locus YJL157C, strain FAR1, active compounds read low): 0.176 (active)
normalized growth (locus YJR016C, strain ILV3, active compounds read low): 0.699 (active)
normalized growth (locus YJR066W, strain TOR1 (second series), active compounds read low): 0.246 (active)
normalized growth (locus YJR066W, strain TOR1, active compounds read low): 0.233 (active)
normalized growth (locus YKL048C, strain ELM1, active compounds read low): 0.264 (active)
normalized growth (locus YKL067W, strain YNK1, active compounds read low): 0.19 (active)
normalized growth (locus YKL101W, strain HSL1, active compounds read low): 0.193 (active)
normalized growth (locus YKL193C, strain SDS22, active compounds read low): 0.659 (active)
normalized growth (locus YKL203C, strain TOR2, active compounds read low): 0.204 (active)
normalized growth (locus YLR113W, strain HOG1, active compounds read low): 0.257 (active)
normalized growth (locus YLR133W, strain CKI1, active compounds read low): 0.199 (active)
normalized growth (locus YLR403W, strain SFP1, active compounds read low): 0.11 (active)
normalized growth (locus YML070W, strain DAK1, active compounds read low): 0.207 (active)
normalized growth (locus YMR001C, strain CDC5, active compounds read low): 0.667 (active)
normalized growth (locus YMR205C, strain PFK2 (second series), active compounds read low): 0.258 (active)
normalized growth (locus YMR277W, strain FCP1, active compounds read low): 0.648 (active)
normalized growth (locus YNL006W, strain LST8, active compounds read low): 0.611 (active)
normalized growth (locus YNL020C, strain ARK1, active compounds read low): 0.196 (active)
normalized growth (locus YNL161W, strain CBK1, active compounds read low): 0.525 (active)
normalized growth (locus YNL183C, strain NPR1, active compounds read low): 0.283 (active)
normalized growth (locus YNL207W, strain RIO2, active compounds read low): 0.645 (active)
normalized growth (locus YNL222W, strain SSU72, active compounds read low): 0.638 (active)
normalized growth (locus YNL307C, strain MCK1 (second series), active compounds read low): 0.202 (active)
normalized growth (locus YOL078W, strain AVO1, active compounds read low): 0.689 (active)
normalized growth (locus YOL136C, strain PFK27, active compounds read low): 0.205 (active)
normalized growth (locus YOR061W, strain CKA2, active compounds read low): 0.186 (active)
normalized growth (locus YOR119C, strain RIO1, active compounds read low): 0.221 (active)
normalized growth (locus YOR231W, strain MKK1, active compounds read low): 0.225 (active)
normalized growth (locus YOR329C, strain SCD5, active compounds read low): 0.607 (active)
normalized growth (locus YPL031C, strain PHO85, active compounds read low): 0.214 (active)
normalized growth (locus YPL153C, strain RAD53, active compounds read low): 0.216 (active)
normalized growth (locus YPL204W, strain HRR25, active compounds read low): 0.198 (active)
normalized growth (locus YPL209C, strain IPL1, active compounds read low): 0.624 (active)
normalized growth (locus YPL256C, strain CLN2, active compounds read low): 0.252 (active)
normalized growth (locus YPR025C, strain CCL1, active compounds read low): 0.637 (active)
normalized growth (locus YPR106W, strain ISR1, active compounds read low): 0.679 (active)
normalized growth (locus YPR111W, strain DBF20, active compounds read low): 1
normalized growth (strain NNK1, active compounds read low): 0.537 (active)
normalized growth (strain TSCII, active compounds read low): 0.58 (active)
